For 14 compounds, outcome and AC50 results are on record in PubChem BioAssay (EPA / NIEHS).

Experiment [1] in a line: Tanguay_ZF_120hpf_MO24: Oregon State University Tanguay Lab 24 Hour Post-fertilization zebrafish Assay for Mortality (AID 2284389). A digest of the protocol:
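Embryo death at 24 hpf was recorded as present or absent in Tropical 5D zebrafish, dechorionated at 4 hpf and dosed statically from 6 hpf (28C, 0.64% DMSO); 5 uM trimethyltin chloride served as positive control.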

Experiment [2] in a line: Tanguay_ZF_120hpf_DP24: Oregon State University Tanguay Lab 24 Hour Post-fertilization zebrafish Assay for Delayed Development (AID 2284390). A digest of the protocol:
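Scored at 24 hpf as a binary present/absent call of delayed development by brightfield, with dead embryos not assessed. Embryos (5D wild type, chorion removed with pronase at 4 hpf) dosed statically from 6 hpf at 28 C in 0.64% DMSO.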

Experiment [3] in a line: Tanguay_ZF_120hpf_CRAN: Oregon State University Tanguay Lab 120 Hour Post-fertilization zebrafish Assay for Craniofacial Malformation (AID 2284397). A digest of the protocol:
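Scoring of craniofacial malformation as a binary endpoint was done at 120 hpf by brightfield microscopy and was not done in dead embryos. Exposure was static, starting at 6 hpf, in dechorionated wild-type embryos held singly at 28C with 0.64% DMSO final.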

A short description of experiment [4]: Tanguay_ZF_120hpf_AXIS: Oregon State University Tanguay Lab 120 Hour Post-fertilization zebrafish Assay for Axial Malformation (AID 2284398). A digest of the protocol:
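Scoring was binary (present or absent) for body-axis defects, judged by brightfield imaging at 120 hpf in surviving larvae. Exposure was static at 28C from 6 hpf in chorion-free 5D wild-type embryos, with 0.64% DMSO vehicle.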

Experiment [5] is described as follows: Tanguay_ZF_120hpf_MORT: Oregon State University Tanguay Lab 120 Hour Post-fertilization zebrafish Assay for Mortality (AID 2284399). A digest of the protocol:
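Mortality, recorded present/absent via brightfield imaging at 24 and 120 hpf, in 5D zebrafish embryos exposed statically from 6 hpf after pronase chorion removal. Exposure at 28C, 0.64% DMSO vehicle, DMSO baseline.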

The nature of experiment [6]: Tanguay_ZF_120hpf_EDEM: Oregon State University Tanguay Lab 120 Hour Post-fertilization zebrafish Assay for Edema Malformation (AID 2284400). In outline:
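Edema recorded as a binary endpoint under brightfield at 120 hpf, excluding embryos that died. Exposure was static, sealed, 28C, from 6 hpf in dechorionated wild-type larvae, final DMSO 0.64%, DMSO as baseline.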

Experiment [7] is described as follows: Tanguay_ZF_120hpf_MUSC: Oregon State University Tanguay Lab 120 Hour Post-fertilization zebrafish Assay for Muscle Malformation (AID 2284401). A digest of the protocol:
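Scored as a binary brightfield endpoint at 120 hpf, fitted versus DMSO. Single dechorionated wild-type (Tropical 5D) zebrafish embryos per well, statically exposed at 28C from 6 hpf onward with final DMSO 0.64%.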

Experiment [8] in a line: Tanguay_ZF_120hpf_BRN: Oregon State University Tanguay Lab 120 Hour Post-fertilization zebrafish Assay for Brain Region Malformation (AID 2284402). A digest of the protocol:
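Binary brightfield scoring of brain malformation at 120 hpf in 5D wild-type larvae, chorion removed with pronase at 4 hpf. Static exposure began at 6 hpf, 28C, sealed plates, DMSO 0.64% (vol/vol) as vehicle baseline.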

Experiment [9] is described as follows: Tanguay_ZF_120hpf_TCHR: Oregon State University Tanguay Lab 120 Hour Post-fertilization zebrafish Assay for Touch Responsive (AID 2284403). A digest of the protocol:
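Binary touch-response calls are made at 120 hpf in 5D wild-type zebrafish larvae. These larvae were dechorionated with pronase and exposed singly from 6 hpf in sealed, dark plates at 28 °C with 0.64% DMSO final; dead embryos are excluded.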

Experiment [10] can be described thus: Tanguay_ZF_120hpf_ANY: Oregon State University Tanguay Lab 120 Hour Post-fertilization zebrafish Assay for Any Mortality and Malformation (AID 2284404). In outline: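 Dechorionated Tropical 5D wild-type embryos, one per well from 6 hpf, static exposure in sealed, dark plates at 28C until 120 hpf, 0.64% DMSO final. Brightfield scoring of mortality and malformations as binary presence/absence, pooling 13 morphology endpoints.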

A short description of experiment [11]: CCTE_Padilla_ZF_Score.Craniofacial: CCTE's 144 Hour Post-fertilization zebrafish Assay Score for Craniofacial Malformation, Padilla Lab (AID 2284405). In outline: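 Craniofacial defects were scored at 6 dpf by two blinded observers using stereomicroscopy. Exposure of wild-type embryos began at 6–8 hpf in sealed wells of 10% Hanks' solution at 26C, with chemical removed by rinsing at 5 dpf.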

Experiment [12] can be described thus: CCTE_Padilla_ZF_Score.Edema: CCTE's 144 Hour Post-fertilization zebrafish Assay Score for Edema Malformation, Padilla Lab (AID 2284406). A digest of the protocol: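 Edema scored at 6 dpf by two blinded observers under a stereo microscope, in single outbred wild-type larvae exposed from 6-8 hpf in sealed wells (Hanks', 26C, 14:10 h light) and chemical-free after a 5 dpf rinse.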

Experiment [13] is described as follows: CCTE_Padilla_ZF_Score.Spine: CCTE's 144 Hour Post-fertilization zebrafish Assay Score for Spine Malformation, Padilla Lab (AID 2284407). A digest of the protocol: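 Spine malformation scored at 6 dpf by two independent blinded observers under stereomicroscope, after static sealed exposure from 6–8 hpf at 26C in Hanks' solution with rinse on 5 dpf. Positive-direction fit against DMSO control.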

Experiment [14] in a line: CCTE_Padilla_ZF_Score.Swim_bladder: CCTE's 144 Hour Post-fertilization zebrafish Assay Score for Swim Bladder Malformation, Padilla Lab (AID 2284408). A digest of the protocol:
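Swim bladder inflation scored at 6 dpf by two blinded observers under a stereo microscope. Exposure ran from 6–8 hpf in sealed wells of 10% Hanks' at 26C, with rinsing at 5 dpf; DMSO served as baseline.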

The nature of experiment [15]: CCTE_Padilla_ZF_Score.Position: CCTE's 144 Hour Post-fertilization zebrafish Assay Score for Position, Padilla Lab (AID 2284409). In outline:
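Wild-type zebrafish embryos (with chorions) exposed singly from 6–8 hpf in sealed wells of Hanks' solution at 26C, rinsed at 5 dpf. At 6 dpf, blinded assessors scored abnormal water-column position by brightfield stereomicroscopy, relative to DMSO.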

Experiment [16] in a line: CCTE_Padilla_ZF_Score.Living: CCTE's 144 Hour Post-fertilization zebrafish Assay Score for Viability, Padilla Lab (AID 2284410).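 Also: larval death at 6 dpf judged by absent heartbeat or coagulation.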 In outline:
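Mortality at 6 dpf, judged as absent heartbeat or coagulation by two blinded observers, after sealed static exposure beginning at 6–8 hpf at 26C. Larvae were rinsed free of chemical at 5 dpf, and activity was fitted relative to DMSO.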

A short description of experiment [17]: CCTE_Padilla_ZF_Score.General: CCTE's 144 Hour Post-fertilization zebrafish Assay Score for General Malformation, Padilla Lab (AID 2284411). A digest of the protocol: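 Malformation, death and hatching were scored at 6 dpf by two blinded observers under a stereo microscope. Embryos were dosed singly from 6-8 hpf in sealed plates of 10% Hanks' at 26C and rinsed on 5 dpf; DMSO baseline.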

Experiment [18] in a line: CCTE_Padilla_ZF_Score.Tail: CCTE's 144 Hour Post-fertilization zebrafish Assay Score for Tail Malformation, Padilla Lab (AID 2284414). In outline:
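Tail malformations were scored at 6 dpf by two blinded assessors under a stereo microscope. Chorionated embryos had been exposed from 6-8 hpf in sealed wells of 10% Hanks' at 26 C, then rinsed free of chemical at 5 dpf.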

Experiment [19] is described as follows: CCTE_Deisenroth_H295R-HTRF_384WELL_TESTOSTERONE: CCTE's H295R-HTRF Assay Evaluation of Testosterone Concentration, Deisenroth Lab (AID 2284373). To be noted: actives raise or lower the signal. In outline: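 Testosterone secreted into medium was quantified by direct HTRF immunoassay after a 48 h treatment of H295R adrenocortical cells (nine concentrations, 0.001–100 uM final). Gain or loss fitted relative to DMSO; CellTiter-Glo viability read on same plates.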

Experiment [20] is described as follows: CCTE_Deisenroth_H295R-HTRF_384WELL_CTOX: Cytotoxicity Assessment in CCTE's H295R-HTRF Assay, Deisenroth Lab (AID 2284380; active = hit-call score of the fitted dose curve at least 0.9, where 1 is the maximum). In outline:
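Luminescent ATP viability readout (CellTiter-Glo 2.0), multiplexed on plates used for hormone sampling, after 48 h chemical exposure. Human H295R cells; final concentrations 0.001–100 uM in nine steps, technical triplicates, five experiments; DMSO baseline.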

Activity calls are given as the source filed them. The calls were made as follows, unless noted: active = hit-call score of the fitted dose curve at least 0.9, where 1 is the maximum; inactive = score below 0.9.

Take `O=C(O)C(F)(F)C(F)(F)C(F)(F)C(F)(F)C(F)(F)C(F)(F)F`: the outcome in [1], in experiment [2], in [3], in experiment [4], in [5] and in experiment [6] was inactive. Moreover, the outcome in experiment [7], in experiment [8], in experiment [9], in experiment [10], in experiment [11] and in experiment [12] was inactive. In addition, the call in experiment [13], in experiment [14], in [15], in experiment [16], in experiment [17] and in [18] was inactive.
`CC(C)CCCCCCOC(=O)c1ccccc1C(=O)OCCCCCCC(C)C`: in experiment [17], the call was inactive.
On to `CCC1(c2ccc(N)cc2)CCC(=O)NC1=O` (stereo unspecified), for which the compound was classed as inactive in [19] and in experiment [20].
Turning to `NC(=S)Nc1ccccc1`, the compound was classed as inactive in experiment [17].
Still for that read-out and setting: the entry for `Nc1ncc([N+](=O)[O-])s1` is “inactive”.
Consider `Fc1ccc(C2(Cn3cncn3)OC2c2ccccc2Cl)cc1` (stereo unspecified), for which the half-maximal activity concentration (AC50) in experiment [19] is 1230 nM (active). Also, in experiment [20], the call was inactive.
Regarding `CC(=O)C(Cl)C(=O)N(C)C` (stereo unspecified), the outcome in [17] was inactive.
In the case of `CCOP(=S)(OCC)SCCS(=O)(=O)CC`, in experiment [17], the call was inactive.
`Nc1cccc2ccccc12`: the compound was classed as inactive in experiment [17].
Consider `CCOP(=S)(OCC)Oc1ccc(S(C)=O)cc1` (stereo unspecified), for which the compound was called inactive in experiment [17].
As to `BrCCBr`, the compound was classed as inactive in experiment [17].
On the same count and under the same terms, the entry for `COc1cc(OC)nc(NC(=O)NS(=O)(=O)c2ncccc2C(=O)N(C)C)n1` is “inactive”.
Consider `O=C(O)C(F)(F)C(F)(F)C(F)(F)C(F)(F)C(F)(F)C(F)(F)C(F)(F)C(F)(F)C(F)(F)C(F)(F)F`, for which the compound was called inactive in experiment [1], in [2], in [3], in experiment [4], in experiment [6] and in experiment [7]. The result in [8], in experiment [9], in experiment [13], in experiment [15] and in [18] was inactive. The AC50 in experiment [10] is 66500 nM (active); in experiment [11] it was 2410 nM (active); in experiment [12], 2400 nM (active); in [14], 2410 nM (active); in [16], 50700 nM (active); in experiment [17], 2510 nM (active).
Turning to `O=C(O)CCC(F)(C(F)(F)F)C(F)(F)F`, the outcome in experiment [11], in experiment [12], in experiment [13], in [14], in experiment [15] and in experiment [16] was inactive. Besides, the outcome in experiment [17] and in experiment [18] was inactive.
